“And” between values parts separate entries of the source, which are not always exact repeats. Equal entries are not always repeated. Records with an inconclusive call do not appear. The source made the active and inactive calls. Unless noted, the call rests on the fitted dose curve; in most records, active means well fitted curve in the direction sought with a large enough effect; inconclusive means small, poorly fitted or top-dose-only effect, or another doubt; inactive means no such curve, though single readings can be large; an effect the other way counts as inactive or inconclusive.
Assays:
[1] = molecular target: Cellular tumor antigen p53 (Homo sapiens) (UniProt P04637); experiment: Primary qHTS for small molecule compounds that upregulate eGFP-tagged delta133p53alpha (in N-terminal) cells. (AID 2060322); conditions: NCI-H358 eGFP-delta133p53alpha fluorescence, 24 h; activation: stronger effect = higher value;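 further: 0% = DMSO vehicle and 100% = reference activator; nearly all actives have a fitted effect of over 75% in size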
Chain of Cellular tumor antigen p53 (Homo sapiens) (P04637 whole entry, looked up): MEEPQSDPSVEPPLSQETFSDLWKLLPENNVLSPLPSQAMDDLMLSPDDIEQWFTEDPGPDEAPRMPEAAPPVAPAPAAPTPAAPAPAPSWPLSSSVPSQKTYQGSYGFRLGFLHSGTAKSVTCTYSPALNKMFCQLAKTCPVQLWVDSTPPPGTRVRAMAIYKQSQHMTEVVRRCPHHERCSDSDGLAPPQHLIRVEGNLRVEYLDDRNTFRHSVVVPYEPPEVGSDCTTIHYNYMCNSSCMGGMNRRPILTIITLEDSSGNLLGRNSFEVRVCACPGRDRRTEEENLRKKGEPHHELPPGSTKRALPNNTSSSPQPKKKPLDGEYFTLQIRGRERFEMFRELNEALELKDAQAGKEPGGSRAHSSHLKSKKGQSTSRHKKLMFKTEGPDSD
Outline: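 NCI-H358 cells pre-induced 24 h with 10 ng/ml doxycycline to express N-terminal eGFP-delta133p53alpha, then dosed 24 h at 37C without doxycycline; fixed, Hoechst-stained, GFP intensity by laser scanning cytometry, normalized to DMSO (0%) and 57.5 uM 5-azacytidine (100%).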

[2] = molecular target: Cellular tumor antigen p53 (Homo sapiens) (UniProt P04637); experiment: Primary qHTS for small molecule compounds that upregulate eGFP-tagged delta133p53alpha (in C-terminal) cells. (AID 2060324); conditions: NCI-H358 delta133p53alpha-eGFP (C-terminal tag), GFP fluorescence imaging, 24 h; series mostly up to 57.5 µM;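 further: 0% = DMSO wells and 100% = 57.5 µM 5-azacytidine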
Outline: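 NCI-H358 cells pre-induced 24 h with 100 ng/ml doxycycline to express delta133p53alpha-eGFP, then dosed in doxycycline-free medium for 24 h at 37C. Fixed, Hoechst-stained; GFP intensity by laser scanning cytometry, normalized to DMSO wells.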

[3] = molecular target: Aldehyde dehydrogenase, mitochondrial (Homo sapiens) (UniProt P05091); experiment: qHTS for Inhibitors of the Aldehyde Dehydrogenase Family (ALDH2) Validation screens (AID 2061302; active means well fitted inhibition curve with a large enough effect; title and protocol of this record describe different tests;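 further: plate controls were DMSO vehicle for no effect and maximal DPI positive control response for full effect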); conditions: ALDH inhibition qHTS; series mostly up to 42.6 µM
[4] = molecular target: Retinaldehyde dehydrogenase 3 (Homo sapiens) (UniProt P47895); experiment: qHTS for Inhibitors of the Aldehyde Dehydrogenase Family (ALDH1A3) Validation screen (AID 2061312); conditions: ALDH1A3 enzyme inhibition qHTS validation, fluorescence; series mostly up to 84.7 µM; further: on the % scale 0 is the no-effect control and ±100 the full control effect; nearly all actives have a fitted effect of over 45% in size

O=C1C2C=CC=CC2=NC(=S)N1CCN1CCC(=C(c2ccc(F)cc2)c2ccc(F)cc2)CC1 (centres undefined)
inactive: activation [1] -39.4% | Potency [2] | Potency [3] | Potency [4]

CC1(C)CCC=[N+]1[O-]
inactive: activation [1] 8.43% | Potency [2] | Potency [3] | Potency [4]

NCC(O)(CS(=O)(=O)O)c1ccc(Cl)cc1 (centres undefined)
inactive: activation [1] -28.8% | Potency [2] | Potency [3] | Potency [4]

O=c1[nH]c2cc([N+](=O)[O-])c([N+](=O)[O-])cc2[nH]c1=O
inactive: activation [1] 41.5% | Potency [2] | Potency [3] | Potency [4]

COC(=O)[C@@H](N)Cc1ccc(O)c(O)c1
inactive: activation [1] 2.51% and -29.9% | Potency [2] | Potency [3] | Potency [4]

CC1(C)C(=O)N(CCN2CCC(C(=O)c3ccc(F)cc3)CC2)c2ccccc21
inactive: activation [1] -67.7% and -2.62% | Potency [2] | Potency [3] | Potency [4]

OC1(c2ccc(Cl)cc2)CCN(Cc2c[nH]c3ccccc23)CC1
inactive: activation [1] -4.41% | Potency [2] | Potency [3] | Potency [4]

C#CC(N)CCC(=O)O (centres undefined)
inactive: activation [1] -41.5% | Potency [2] | Potency [3] | Potency [4]

O=C(O)C1=CCCNC1
inactive: activation [1] -16.6% | Potency [2] | Potency [3] | Potency [4]

CC(=O)SC1CC2=CC(=O)CC[C@]2(C)C2CC[C@@]3(C)C(CC[C@@]34CCC(=O)O4)C12 (some centres undefined)
inactive: activation [1] -47.2% | Potency [2] | Potency [3] | Potency [4]

OC[C@H]1O[C@@H](n2cnc3c(NC4CCCC4)ncnc32)[C@H](O)[C@@H]1O
inactive: activation [1] -30.9% | Potency [2] | Potency [3] | Potency [4]

C[N+](C)(C)CC=O
inactive: activation [1] -21.7% | Potency [2] | Potency [3] | Potency [4]

CC(=O)OC(C)C[N+](C)(C)C (centres undefined)
inactive: activation [1] 10.7% and 1.73% | Potency [2] | Potency [3] | Potency [4]

c1ccc2c(c1)CC(N1CCN(c3cccc4c3OCCO4)CC1)C2
inactive: activation [1] 1.22% | Potency [2] | Potency [3] | Potency [4]

CCN1CCCC1CNC(=O)c1cc(S(N)(=O)=O)ccc1OC (centres undefined)
inactive: activation [1] 8% and -7.28% | Potency [2] | Potency [3] | Potency [4]

Nc1nc2[nH]c(=O)cnc2c(=O)[nH]1
inactive: activation [1] -25.1% | Potency [2] | Potency [3] | Potency [4]

O=C(O)c1cc([N+](=O)[O-])ccc1NCCCc1ccccc1
inactive: activation [1] -7.19% | Potency [2] | Potency [3] | Potency [4]

CNc1ncnc2c1ncn2[C@H]1C[C@H](OP(=O)(O)O)[C@@H](COP(=O)(O)O)O1
inactive: activation [1] 3.4% | Potency [2] | Potency [3] | Potency [4]

CNC(=O)[C@H]1O[C@@H](n2cnc3c(NCc4ccc(N)cc4)ncnc32)[C@H](O)[C@@H]1O
inactive: activation [1] -32.5% | Potency [2] | Potency [3] | Potency [4]

COc1ccccc1N1CCN(CCCCNC(=O)c2ccc3ccccc3c2)CC1
inactive: activation [1] -23% | Potency [2] | Potency [3] | Potency [4]

CCCn1c(=O)c2[nH]c(C3CCCC3)nc2n(CCC)c1=O
inactive: activation [1] -35.5% | Potency [2] | Potency [3] | Potency [4]

CNc1ncnc2c1ncn2[C@@H]1O[C@H](CO)[C@@H](O)[C@H]1O
inactive: activation [1] 5.48% | Potency [2] | Potency [3] | Potency [4]

CCCCCCCCCCCCCCC[C@H](O)[C@H](N)CO
inactive: activation [1] 14.1% | Potency [2] | Potency [3] | Potency [4]

N[C@@H](Cc1ccc(O)c(I)c1)C(=O)O
inactive: activation [1] -4.51% | Potency [2] | Potency [3] | Potency [4]

Cc1ccc(=O)n(-c2ccccc2)c1
inactive: activation [1] 1.01% | Potency [2] | Potency [3] | Potency [4]

CN(C)CCOC(C)(c1ccccc1)c1ccccn1 (centres undefined)
inactive: activation [1] -7.21% | Potency [2] | Potency [3] | Potency [4]
